From PubChem BioAssay
MEP2-GFP yeast: modulators of MEP2-GFP levels in yeast, primary screen, S. cerevisiae, multiplex flow cytometry, MLPCN library; S. cerevisiae MEP2-GFP strain, 3 h; 100% = DMSO control level; GFP response vs DMSO, % at 10 µM; hit rate 0.51% among 330,000; AID 2016, 2009;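 active means GFP response versus DMSO above a set limit, roughly screen mean plus 3 SD, cut at about 180% in these data; inconclusive means fewer than 70 cells counted for a yeast strain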;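 further: median GFP fluorescence of the barcode-gated MEP2-GFP cells per well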
RPL19A-GFP yeast: RPL19A-GFP expression modulators in yeast, primary screen, cell-based, S. cerevisiae, multiplex flow cytometry, MLPCN | percent response vs DMSO, % at 10 µM | hit rate 0.3% among 330,000 | S. cerevisiae RPL19A-GFP strain, 3 h; active compounds read low;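 active means percent response vs DMSO below 50%; inconclusive means fewer than 70 events counted for the yeast strain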;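 further: median channel GFP fluorescence of the barcoded RPL19A-GFP strain; ratio of sample median GFP to plate DMSO average so 100% = DMSO; lower means less RPL19A-GFP as with rapamycin TOR inhibition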
AGP1 TOR yeast: modulators of AGP1-GFP expression in yeast TOR pathway, primary screen, cell-based, multiplex flow cytometry, S. cerevisiae, MLPCN library. 3 h; GFP as percent of DMSO wells. GFP response vs DMSO, % at 10 µM. hit rate 0.02% among 320,000;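 active means GFP response relative to DMSO above a set limit, near screen average plus 3 SD, cut at about 150% in these data; inconclusive means fewer than 70 cells counted for the yeast strain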;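 further: median GFP channel fluorescence of the gated AGP1 strain per well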
CIT2-GFP yeast: modulators of CIT2-GFP expression in yeast, primary screen, S. cerevisiae, GFP fusion, multiplex flow cytometry, MLPCN library. GFP response vs DMSO, % at 10 µM. S. cerevisiae CIT2-GFP strain, 3 h; 100 means same as DMSO wells. hit rate 0.065% among 320,000;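 active means GFP response relative to DMSO above a set limit, near the screen mean plus 3 SD, cut at about 150% in these data; inconclusive means Fewer than 70 cells measured for a yeast strain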;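 further: ratio of well median GFP fluorescence to mean of DMSO wells on the plate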
LAP4-GFP MLPCN: modulators of LAP4-GFP expression in yeast, primary screen, S. cerevisiae, multiplex flow cytometry, MLPCN library. GFP response vs DMSO, % at 10 µM. hit rate 0.34% among 320,000. 3 h; median GFP as percent of DMSO wells;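 active means GFP response vs DMSO above a set limit, about the screen mean plus 3 SD, cut at about 150% in these data; inconclusive means under 70 cell events counted for the yeast strain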
The depositor's hits bear a star; ? = inconclusive; . = no result given; ! = repeats disagree; [ ] = remark or other dose. Most compounds without a hit are left out; they make up all but 0.89% or so of the library.

SMILES | MEP2-GFP yeast | RPL19A-GFP yeast | AGP1 TOR yeast | CIT2-GFP yeast | LAP4-GFP MLPCN
CCn1c2ccccc2c2cc(/C=N/n3cn[nH]c3=S)ccc21 | 87 | 90 | 91 | 83 | 160*
CCn1c(=O)c([N+](=O)[O-])c(NCCN(C)C)c2ccccc21 | 111 | 102 | 108 | 91 | 100
O=C(Nc1cc(F)c(Br)cc1F)c1ccc(Cl)cc1 | 260* | 78 | 139 | 126 | 154*
CCOC(=O)C(=Cc1ccc(F)cc1)C(=O)OCC | 188* | 65 | 25 | 107 | 122
COc1ccc(C(=O)c2nccc3ccccc23)cc1 | 185* | 99 | 77 | 105 | 105
O=C1NC(=Nc2ccccc2)SC1(CO)CO | 117 | 102 | 102 | 113 | 107
COc1ccc(-c2csc(N(CC(C)C)C(=O)c3ccco3)n2)cc1 | 106 | 110 | 150* | 100 | 100
CCOC(=O)c1c(C)oc2c1C(=O)c1ccccc1C2=O | 96 | 108 | 98 | 98 | 115
Cc1cccc(C(CC(=O)O)n2cccc2)c1 (stereo unspecified) | 401*[may fluoresce violet] | 55 | ? | ? | 121
Cc1cccc2cc(C#N)c(N3CCC(O)CC3)nc12 | 102 | 108 | 89 | 76 | 98
Cc1nc2cc(NC(=O)N3CCCCC3)ccc2n1C | 371*[may fluoresce violet] | 41*[may fluoresce violet] | ? | ? | 92
CCc1cc(/C(Cc2csc(C)n2)=N/O)c(O)cc1O | 209*[may fluoresce violet] | 44*[may fluoresce violet] | . | ? | 91
NC(=O)c1ccccc1NC(=O)CCn1c(=S)oc2ccccc21 | 107 | 104 | 99 | 102 | 95
COc1ccc(-c2ccc(SCC(=O)N3c4ccccc4CC3C)nn2)cc1OC (stereo unspecified) | 183* | 109 | 108 | 145 | 163*
Cn1nc(-c2ccc(Cl)cc2)nc2c(=O)n(C)c(=O)nc1-2 | 111 | 52 | 105 | 62 | 203*
O=[N+]([O-])c1cccc(-c2ccc(/C=N/Nc3nc(N4CCCCC4)nc(N4CCCCC4)n3)o2)c1 | 115 | 89 | 103 | 102 | 152*
N#Cc1cc(Sc2ccccn2)c([N+](=O)[O-])cc1C#N | 127 | 113 | 110 | 158* | 156*
O=C(Nc1c2ccccc2nc2ccccc12)C(Cl)(Cl)Cl | 120 | 46* | 87 | 86 | 89
O=C(CNC(=O)c1ccc(Cl)cc1)NC(CO)c1ccccc1 (stereo unspecified) | 98 | 100 | 105 | 100 | 107
Cc1ncc2c(n1)-c1cc(F)ccc1SC2 | 178* | 116 | 96 | 144 | 115
CCOC(=O)c1cc(S(=O)(=O)NC2CCC(C)CC2)cn1C (stereo unspecified) | 102 | 101 | 107 | 100 | 104
COc1ccc(Cc2nnc(NC(=O)c3ccccc3F)s2)cc1 | 914* | 74 | 155* | 141 | 294*
Cc1cccc(OCc2nnc(SC(C)C(=O)Nc3ccc(N4CCOCC4)cc3)o2)c1 (stereo unspecified) | 101 | 102 | 101 | 108 | 101
Cc1nc(Oc2ccccc2)c2oc3ccccc3c2n1 | 430*[may fluoresce violet] | 57 | ? | ? | 112
CC[N+](CC)(CC)CCCCOc1ccc2c(c1)C(=O)c1cc(OCCCC[N+](CC)(CC)CC)ccc1-2 | 98 | 100 | 110 | 106 | 105
SMILES | MEP2-GFP yeast | RPL19A-GFP yeast | AGP1 TOR yeast | CIT2-GFP yeast | LAP4-GFP MLPCN
O=C(CC(=O)NC1CCCCC1)N/N=C/c1ccc(Cl)cc1 | 230*[may fluoresce violet] | 71 | 25 | ? | 81
c1ccc(C(c2nnnn2Cc2cccs2)N2CCN(C3CCCC3)CC2)cc1 (stereo unspecified) | 231*[may fluoresce violet] | 33*[may fluoresce violet] | ? | ? | 93
Nc1nc(Nc2cccc(Cl)c2)nc(NCCO)c1[N+](=O)[O-] | 102 | 96 | 108 | 99 | 108
NC(=O)C(c1cccc(Cl)c1)c1ncc(C(F)(F)F)cc1Cl (stereo unspecified) | 239*[may fluoresce violet] | 53 | 20 | ? | 85
Cc1ccc(C2/C(=C(\O)c3ccc4c(c3)OCCO4)C(=O)C(=O)N2CC2CCCO2)cc1 (stereo unspecified) | 100 | 112 | 94 | 98 | 70
O=C(c1ccc([N+](=O)[O-])o1)N1CCN(c2nc3ccc(F)cc3s2)CC1 | 96 | 93 | 90 | 78 | 163*
Cc1oc2cc(O)ccc2c(=O)c1Oc1ccccc1 | 101 | 101 | 100 | 104 | 104
COc1ccc(CCC(=O)NC2CCCc3ccccc32)cc1OC (stereo unspecified) | 236*[may fluoresce violet] | 28*[may fluoresce violet] | ? | ? | 71
S=C(Nc1ccc(Cl)cc1)Nc1ccc2cn[nH]c2c1 | 85 | 95 | 74 | 65 | 169*
Cc1cccc(-c2nc3c(c(SCC(=O)N4CCOCC4)n2)COC(C)(C)C3)c1 | 88 | 86 | 79 | 89 | 83
COc1cccc(OC)c1C(=O)NC(=S)NNC(=O)[C@H]1C[C@@H]1c1ccccc1 | 92 | 98 | 85 | 90 | 87
CCOc1ccc(CNC(=O)CCCn2ccc3cc(S(=O)(=O)N4CCCC4)ccc32)cc1 | 154 | 22*[may fluoresce violet] | 14 | ? | 81
CC(C)NC(=O)COc1ccc(OCc2ccccc2)cc1 | 101 | 101 | 96 | 107 | 106
COc1ccccc1C(C)NC(=O)c1cc(=O)[nH]c2ccccc12 (stereo unspecified) | 194*[may fluoresce violet] | 62 | 20 | ? | 101
CCCCOC(=O)c1ccc(NC(=S)NC(=O)c2c(Cl)cnn2CC)cc1 | 406*[may fluoresce violet] | 39*[may fluoresce violet] | . | ? | 83
COC(=O)c1cc(NC(=O)CC2CCCC2)cc(C(=O)OC)c1 | 143 | 27*[may fluoresce violet] | ? | ? | 67
Cc1c(CCO)c(=O)[nH]n1S(=O)(=O)c1ccc([N+](=O)[O-])cc1 | 103 | 92 | 115 | 156*[may fluoresce green] | 102
Cc1ccc2c(c1)cc(C(=O)N[C@@H](Cc1ccccc1)C(=O)O)n2C | 104 | 100 | 97 | 93 | 103
CCOc1ccccc1C(=O)N(CCC(=O)OC)c1ccccn1 | 90 | 95 | 93 | 93 | 85
CC1CN(S(=O)(=O)c2cccc(C(=O)NCCc3ccc(S(N)(=O)=O)cc3)c2)CC(C)O1 (stereo unspecified) | 95 | 101 | 101 | 97 | 107
O=C(ON=C1CCN(c2ccc([N+](=O)[O-])cc2)CC1)c1ccccc1 | 114 | 93 | 78 | 97 | 107
O=C(c1ccncc1)N1CCN(S(=O)(=O)c2ccc(OC(F)(F)F)cc2)CC1 | 94 | 92 | 92 | 89 | 90
CCCC(c1nnnn1CS(=O)(=O)c1ccc(C)cc1)N1CCC(C(N)=O)CC1 (stereo unspecified) | 224*[may fluoresce violet] | 56 | ? | ? | 78
Cc1cccc(N2C(=O)CC(Sc3ncn[nH]3)C2=O)c1 (stereo unspecified) | 90 | 93 | 93 | 78 | 140
